# Test results: PubChem BioAssay
# Legend:
# [1] = system: Human papillomavirus type 1a protein E7 (residues 44-93); assay: small molecules binding HPV E7 44-93 – biochemical, small-molecule microarray, residues 44-93, 635 nm fluorescence, primary screen (AID 1108); conditions: fluorescence 635 nm, higher = more signal;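 note: E7 fragment applied at 1 µg/mL in TBST for 1 h at 4 C; score combines spot fluorescence with its signal to noise ratio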
# [2] = hepatitis C replication reporter changes, two-sided – Huh7 cells, luciferase reporter, HCV replication inhibitor project, primary screen (AID 1109); conditions: Huh7 HCV replicon luciferase reporter, 48 h; higher = more signal;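 note: huh7 hepatoma cells harbouring a luciferase neomycin HCV replicon reporter; luciferase luminescence as measure of HCV replicon replication; test concentration not given here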
# [3] = target: Left-right determination factor 2 (Homo sapiens) (UniProt O00292); assay: small molecules binding LEFTY2 protein – biochemical, small-molecule microarray, 635 nm fluorescence scan, primary screen (AID 1110); conditions: higher = more signal
# Sequence of Left-right determination factor 2 (Homo sapiens) (O00292 whole entry, looked up): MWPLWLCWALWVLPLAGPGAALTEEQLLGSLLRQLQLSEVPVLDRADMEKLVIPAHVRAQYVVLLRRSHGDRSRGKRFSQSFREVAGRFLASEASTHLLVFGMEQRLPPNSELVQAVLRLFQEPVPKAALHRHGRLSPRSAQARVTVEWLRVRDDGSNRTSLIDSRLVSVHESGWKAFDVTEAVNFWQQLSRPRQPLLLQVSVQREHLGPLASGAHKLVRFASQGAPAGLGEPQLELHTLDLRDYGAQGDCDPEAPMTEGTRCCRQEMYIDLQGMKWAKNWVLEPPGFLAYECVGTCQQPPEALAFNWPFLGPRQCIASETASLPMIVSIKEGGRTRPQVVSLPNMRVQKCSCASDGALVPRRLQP
# [4] = target: Calmodulin-1 (Homo sapiens) (UniProt P0DP23); assay: small molecules binding calmodulin-1 with EGTA – biochemical, small-molecule microarray, Cy5-labelled CALM1, profiling panel (AID 1111); conditions: Cy5-CALM1 binding fluorescence, higher = more signal;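 note: labelled calmodulin applied in Tris saline Tween buffer holding calcium plus EGTA and DTT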
# [5] = target: Calmodulin-1 (Homo sapiens) (UniProt P0DP23); assay: small molecules binding Ca-loaded calmodulin-1 – biochemical, small-molecule microarray, Cy5-labelled CALM1, plus calcium, artefact control for SMM control-protein annotation, profiling panel (AID 1112); conditions: Cy5-CALM1 binding fluorescence, higher = more signal;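 note: score merges spot fluorescence with signal to noise from triplicate slides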
# [6] = probe aWnt5a binding to arrayed compounds – biochemical, biotinylated probe, 635/667 nm fluorescence, primary screen (AID 1113); conditions: small-molecule microarray, higher = more signal;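 note: score merges 667 nm fluorescence intensity with signal-to-noise per printed feature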
# [7] = probe aShh binding to arrayed compounds – biochemical, biotinylated probe, 635/667 nm fluorescence, primary screen (AID 1114); conditions: small-molecule microarray, higher = more signal;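 note: probe is biotin-labelled aShh protein from a stem cell growth factor screen; measures binding of labelled protein to compounds printed on the slide; score merges feature fluorescence at 667 nm with signal-to-noise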
# [8] = probe aNog binding to arrayed compounds – biochemical, biotinylated probe, 635/667 nm fluorescence, primary screen (AID 1115); conditions: small-molecule microarray, higher = more signal;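 note: probe is biotinylated aNog protein used at 0.15 µg/mL for 1 h at 4 C; z-score combines 667 nm fluorescence of each spot with its signal to noise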
# [9] = target: Torsin-1A-interacting protein 1 (Homo sapiens) (UniProt Q5JTV8); assay: compound microarray binding of lysate hLAP1 – cell lysate, small-molecule microarray, COS7 lysate, 635/667 nm fluorescence, primary screen (AID 1116); conditions: 635 nm fluorescence, higher = more signal
# Sequence of Torsin-1A-interacting protein 1 (Homo sapiens) (Q5JTV8 whole entry, looked up): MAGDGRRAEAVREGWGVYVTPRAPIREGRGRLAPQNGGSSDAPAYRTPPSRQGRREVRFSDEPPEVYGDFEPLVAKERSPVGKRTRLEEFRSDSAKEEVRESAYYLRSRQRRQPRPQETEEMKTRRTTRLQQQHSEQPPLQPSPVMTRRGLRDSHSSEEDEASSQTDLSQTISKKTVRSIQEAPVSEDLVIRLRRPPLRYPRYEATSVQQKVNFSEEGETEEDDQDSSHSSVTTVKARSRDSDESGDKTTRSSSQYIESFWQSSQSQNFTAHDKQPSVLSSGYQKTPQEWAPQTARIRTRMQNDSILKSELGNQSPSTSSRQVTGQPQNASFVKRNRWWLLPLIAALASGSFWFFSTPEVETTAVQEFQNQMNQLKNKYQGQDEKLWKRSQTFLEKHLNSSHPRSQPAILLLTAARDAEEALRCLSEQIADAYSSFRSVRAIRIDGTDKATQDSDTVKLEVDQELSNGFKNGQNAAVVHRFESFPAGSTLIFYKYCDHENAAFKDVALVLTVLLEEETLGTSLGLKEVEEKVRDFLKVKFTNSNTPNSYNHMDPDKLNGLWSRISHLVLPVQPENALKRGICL
# [10] = target: Alpha-bungarotoxin (Bungarus multicinctus) (UniProt P60615); assay: compounds binding labelled alpha-BTX control protein – biochemical, small-molecule microarray, Alexa647 label, 635/667 nm fluorescence, artefact control for SMM control protein annotation, profiling panel (AID 1117); conditions: alpha-BTX-A647 binding fluorescence, higher = more signal
# Sequence of Alpha-bungarotoxin (Bungarus multicinctus) (P60615 whole entry, looked up): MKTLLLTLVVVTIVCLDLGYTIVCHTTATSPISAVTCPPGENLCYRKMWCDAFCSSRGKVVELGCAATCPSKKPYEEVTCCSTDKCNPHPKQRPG
smiles,measurement,setting,value
C[C@H]1C=CCC(=O)OC[C@H](C)C(=O)N2CCC[C@H]2C(=O)OC1,composite z-score,[1],-2.34
same,z-score,[2],-0.971
same,composite z-score,[3],1.62
same,composite z-score,[4],-0.774
same,composite z-score,[5],-1.82
same,composite z-score,[6],-0.174
same,composite z-score,[7],-0.0709
same,composite z-score,[8],-0.137
same,composite z-score,[9],1.71
same,composite z-score,[10],-0.477
C[C@]12CCC3c4ccc(OCC5CO5)cc4CCC3C1CC[C@@H]2O (stereo not given in full),composite z-score,[1],0.629
same,z-score,[2],-2.71
same,composite z-score,[3],0.242
same,composite z-score,[4],0.964
same,composite z-score,[5],0.285
same,composite z-score,[6],-0.0346
same,composite z-score,[7],0.0062
same,composite z-score,[8],0.316
same,composite z-score,[9],0.542
same,composite z-score,[10],1.59
O=C1[C@H]2[C@H]3[C@H](O)[C@H](O)CC(=NOC[C@@H](O)COCc4ccco4)[C@@H]3CC[C@H]2C(=O)N1C1CCCCC1,composite z-score,[1],0.814
same,z-score,[2],-0.337
same,composite z-score,[3],0.72
same,composite z-score,[4],-0.608
same,composite z-score,[5],-1.66
same,composite z-score,[6],-0.124
same,composite z-score,[7],-0.206
same,composite z-score,[8],-0.5
same,composite z-score,[9],0.289
same,composite z-score,[10],-0.0636
O=C1C2=CC[C@H]3C(=O)N(C[C@@H]4CCCO4)C(=O)[C@H]3[C@H]2[C@H](O)[C@@H]2O[C@H]12,composite z-score,[1],0.0207
same,z-score,[2],-4.56
same,composite z-score,[3],0.153
same,composite z-score,[4],-0.248
same,composite z-score,[5],-1.13
same,composite z-score,[6],-0.219
same,composite z-score,[7],0.0121
same,composite z-score,[8],-0.158
same,composite z-score,[9],0.518
same,composite z-score,[10],0.395
CC(CCN1CCCCc2nc(C)c(C)cc21)=NO[C@@H](C)c1cc(-c2c(C)cc(C)cc2C)no1,composite z-score,[1],-0.384
same,z-score,[2],-1.56
same,composite z-score,[3],-0.747
same,composite z-score,[4],-0.901
same,composite z-score,[5],-0.891
same,composite z-score,[6],-0.152
same,composite z-score,[7],-0.221
same,composite z-score,[8],-0.298
same,composite z-score,[9],0.0623
same,composite z-score,[10],-0.664
O=C1C[C@@H](O)[C@@H](O)[C@@H]2[C@@H]3C(=O)N(C4CCCCC4)C(=O)[C@@H]3CC[C@@H]12,composite z-score,[1],0.242
same,z-score,[2],-0.331
same,composite z-score,[3],0.697
same,composite z-score,[4],-0.0958
same,composite z-score,[5],-0.397
same,composite z-score,[6],-0.177
same,composite z-score,[7],0.0898
same,composite z-score,[8],-0.104
same,composite z-score,[9],0.462
same,composite z-score,[10],0.882
O=C1[C@H]2[C@H]3[C@H](O)[C@H](O)CC(=NOCc4ccccc4)[C@H]3CC[C@H]2C(=O)N1C1CCCCC1,composite z-score,[1],0.656
same,z-score,[2],0.409
same,composite z-score,[3],0.531
same,composite z-score,[4],0.55
same,composite z-score,[5],0.158
same,composite z-score,[6],-0.0572
same,composite z-score,[7],0.0754
same,composite z-score,[8],0.165
same,composite z-score,[9],-0.106
same,composite z-score,[10],1.01
COc1ccc(O[C@H]2C=C[C@@H](c3ccccc3)O[C@@H]2CON=C(C)CCN2CCCc3nc(C)c(C)cc32)cc1,composite z-score,[1],1.09
same,z-score,[2],-2.04
same,composite z-score,[3],0.597
same,composite z-score,[4],0.284
same,composite z-score,[5],-0.425
same,composite z-score,[6],-0.0869
same,composite z-score,[7],-0.0769
same,composite z-score,[8],-0.158
same,composite z-score,[9],0.358
same,composite z-score,[10],0.651
CCOC(=O)CCN1C(=O)[C@H]2[C@H]3[C@H](O)[C@H](O)CC(=NOCC=C(C)CCC=C(C)C)[C@@H]3CC[C@H]2C1=O,composite z-score,[1],-0.401
same,z-score,[2],-0.469
same,composite z-score,[3],0.631
same,composite z-score,[4],0.113
same,composite z-score,[5],-0.672
same,composite z-score,[6],-0.1
same,composite z-score,[7],-0.179
same,composite z-score,[8],-0.0827
same,composite z-score,[9],0.166
same,composite z-score,[10],-0.0599
C[C@H]1CC[C@@H](C(=O)O)N[C@@H]1c1ccc(C#Cc2ccccc2)cc1,composite z-score,[1],0.942
same,z-score,[2],-4.69
same,composite z-score,[3],0.753
same,composite z-score,[4],0.119
same,composite z-score,[5],-0.332
same,composite z-score,[6],-0.0203
same,composite z-score,[7],-0.154
same,composite z-score,[8],-0.256
same,composite z-score,[9],0.666
same,composite z-score,[10],0.966
CO[C@@H]1COC(=O)[C@@H]2CCCN2C(=O)[C@@H](C)COC(=O)CCC[C@H]1C,composite z-score,[1],0.212
same,z-score,[2],-0.016
same,composite z-score,[3],0.83
same,composite z-score,[4],-0.0691
same,composite z-score,[5],-0.911
same,composite z-score,[6],-0.175
same,composite z-score,[7],-0.0553
same,composite z-score,[8],-0.346
same,composite z-score,[9],0.883
same,composite z-score,[10],0.482
COC(=O)[C@H](C)NC(=O)CCC1CC(OC(=O)NCc2ccc3c(c2)OCO3)CC2(CCCC(COC(=O)NCCCN3CCCC3=O)O2)O1 (stereo not given in full),composite z-score,[1],1.32
same,z-score,[2],-1.87
same,composite z-score,[3],0.849
same,composite z-score,[4],0.924
same,composite z-score,[5],-0.151
same,composite z-score,[6],-0.0644
same,composite z-score,[7],-0.186
same,composite z-score,[8],0.0215
same,composite z-score,[9],0.286
same,composite z-score,[10],0.88
O=C1CCCC=C1C(O)C1CCCCC1 (stereo not given),composite z-score,[1],-0.64
same,z-score,[2],0.108
same,composite z-score,[3],-0.0231
same,composite z-score,[4],-0.583
same,composite z-score,[5],-0.389
same,composite z-score,[6],0.0088
same,composite z-score,[7],-0.186
same,composite z-score,[8],-0.134
same,composite z-score,[9],-0.207
same,composite z-score,[10],-0.268
CCOC(=O)[C@H](CC(C)C)NC(=O)CCC1CC(OC(=O)NCc2ccc3c(c2)OCO3)CC2(CCCC(COC(=O)NCCOc3ccccc3)O2)O1 (stereo not given in full),composite z-score,[1],1.35
same,z-score,[2],-1.07
same,composite z-score,[3],0.715
same,composite z-score,[4],-0.0232
same,composite z-score,[5],-0.466
same,composite z-score,[6],0.0232
same,composite z-score,[7],-0.0289
same,composite z-score,[8],-0.404
same,composite z-score,[9],0.303
same,composite z-score,[10],0.905
CCN1C(=O)[C@H]2[C@H]3[C@H](O)[C@H](O)CC(=NO[C@H](C)c4cn([C@@H]5COC[C@H]5O)nn4)[C@@H]3CC[C@H]2C1=O,composite z-score,[1],-0.137
same,z-score,[2],-0.936
same,composite z-score,[3],0.684
same,composite z-score,[4],-0.3
same,composite z-score,[5],-0.4
same,composite z-score,[6],-0.0445
same,composite z-score,[7],-0.291
same,composite z-score,[8],0.0043
same,composite z-score,[9],-0.0938
same,composite z-score,[10],-0.23
CC(C)=CCCC(C)=CCON=C1C[C@@H](O)[C@@H](O)[C@@H]2[C@@H]3C(=O)N(C4CCCCC4)C(=O)[C@@H]3CC[C@H]12,composite z-score,[1],0.684
same,z-score,[2],-0.127
same,composite z-score,[3],0.594
same,composite z-score,[4],-0.432
same,composite z-score,[5],-1.2
same,composite z-score,[6],-0.0425
same,composite z-score,[7],-0.0904
same,composite z-score,[8],-0.341
same,composite z-score,[9],-0.0853
same,composite z-score,[10],0.713
COC(=O)[C@@H]1CC[C@H](C)[C@@H](c2ccc(C)cc2)N1C(=O)c1ccc(C=NOC[C@@H](O)[C@H]2O[C@@H]3OC(C)(C)O[C@@H]3[C@H]2O)cc1,composite z-score,[1],1.15
same,z-score,[2],-0.447
same,composite z-score,[3],0.414
same,composite z-score,[4],0.504
same,composite z-score,[5],-0.12
same,composite z-score,[6],-0.117
same,composite z-score,[7],-0.0709
same,composite z-score,[8],-0.168
same,composite z-score,[9],0.555
same,composite z-score,[10],0.776
